Screening results from PubChem BioAssay.
Rows were chosen to be rich in hits. Some 2.3% of all compounds tested hit in one or more screens of this group.
EBV LMP1 NFkB: EBV LMP1-driven NF-kappaB luciferase reporter inhibitors, primary screen, cell-based, luminescence, single point; hit rate 0.69% among 350,000; LMP1-induced NF-kappaB luciferase reporter cells; inhibition, % at 12.5 µM; in the data active means inhibition above about 41%;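 further: 0% = neutral control wells and 100% = reference inhibitor control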
Gli-Sufu antag: Gli-Sufu pathway antagonists, primary screen, luciferase luminescence, Sufu-KO-LIGHT cells, uHTS; inhibition, % at 5 µM; AID 588413, 2011; hit rate 0.74% among 340,000; Sufu-KO-LIGHT fibroblasts, Gli luciferase reporter luminescence;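 active means inhibition above about 55%, limit read from the data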;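 further: 0% = DMSO-treated cells and 100% = wells with medium but no cells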
697 NFkB inh: inhibitors of PMA/ionomycin-induced NF-kB reporter, 697 cells, primary screen, B-cell NF-kB inhibitor project, cell-based, luminescence, uHTS; 697 B-cell NF-kB luciferase reporter, 16 h; AID 435022, 2010; hit rate 0.33% among 330,000; inhibition, % at 4 µM; in the data active means inhibition above about 35%
Jurkat NFkB inh: inhibitors of induced NF-kB luciferase reporter, primary screen, TCR NF-kB activation inhibitor project, cell-based, luminescence, uHTS; inhibition, % at 4 µM; Jurkat, PMA/ionomycin-induced NF-kB luciferase reporter; AID 435003, 2010; hit rate 0.53% among 330,000; in the data active means inhibition above about 50%
Shn3 3UTR inh: reduction of Shn3 3'UTR firefly luciferase signal, primary screen, Schnurri-3 inhibitor project, cell-based, Clone20 osteoblasts, set 2; inhibition, % at 12.5 µM; Clone20 osteoblast Shn3 3'UTR firefly luciferase, 24 h; hit rate 0.52% among 360,000;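 active means mean inhibition of at least 75% with every replicate also reaching 75%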;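 further: 0% = median of neutral control wells and 100% = pilot-screen positive control compound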
MITF TRPM1 inh: inhibitors of MITF-dependent TRPM1 promoter reporter, primary screen, cell-based, SK-MEL-5, single point, luciferase; SK-MEL-5 TRPM1 promoter luciferase, 24 h; hit rate 0.83% among 330,000; inhibition, % at 12.5 µM; AID 488899, 2010;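 active means mean inhibition across replicates of 60% or more, whatever share of single replicates reaches that level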
* hit, by the source's call; nt = no result given; ! = a repeat was not active.

SMILES | EBV LMP1 NFkB | Gli-Sufu antag | 697 NFkB inh | Jurkat NFkB inh | Shn3 3UTR inh | MITF TRPM1 inh
CCN(CC)C(=O)c1oc2ccc(S(=O)(=O)N3CCCCCC3)cc2c1C | 3.5 | 25.3 | -26.6 | 5.6 | 68.8 | 4.2
CCC(C)NCC(=O)Nc1ccc(-c2nc3cc(NC(=O)CNC(C)CC)ccc3o2)cc1 (configuration not stated) | -43.6 | 1.0 | -28.1 | -18.3 | 9.4 | 84.0*
COc1ccc(-n2cc(-c3ccc(Cl)cc3)[nH]c2=S)cc1 | -22.0 | -45.7 | -114.8 | -88.7 | -29.6 | -9.1
CCC(=O)OCCNc1cc(Sc2nccn2C)c2nonc2c1[N+](=O)[O-] | 26.5 | -1.5 | nt | nt | 89.2* | 92.2*
COc1ccc(Nc2cc(C(=O)NCc3ccccn3)c3ccccc3n2)c(OC)c1 | nt | nt | -15.7 | -12.4 | nt | nt
Cc1ccn2c(Nc3ccc4c(c3)OCO4)c(-c3ccccn3)nc2c1 | 2.0 | 16.4 | -41.4 | -7.5 | 75.5 | 33.5
COc1ccc(CN2CCNC(=O)C2CC(=O)NCC2CCOCC2)c(C)c1C (configuration not stated) | 1.5 | 1.5 | -20.6 | -1.7 | 6.6 | 8.8
CC(C)(C)c1nc(NCCN2CCOCC2)c2nnn(Cc3ccccc3Cl)c2n1 | 8.3 | 2.7 | -49.8 | 10.2 | 83.5* | 22.0
COc1cc(-c2[nH]nc3c2C(c2ccoc2)C(C#N)=C(N)O3)cc(OC)c1OC (configuration not stated) | 6.3 | 0.9 | 8.8 | 3.0 | -10.1 | 5.7
CN(C)C=NC(=O)c1cc(C(=O)c2ccc(Cl)cc2)c[nH]1 | 2.1 | -12.8 | 16.4 | -14.8 | -1.9 | -20.8
CCc1c(C)nc2ncnn2c1NCCc1ccc(Cl)cc1 | 16.9 | 47.8 | 5.5 | 35.4 | 87.8* | 22.3
COc1ccc2nc(N=NC3=C(O)CC(C)(C)CC3=O)sc2c1 | 13.5 | -12.5 | 2.4 | 0.8 | -30.9 | 63.6*
CCCNC(=O)COC(=O)c1ccccc1C(=O)c1ccc(Cl)c([N+](=O)[O-])c1 | 48.0* | -4.3 | -0.9 | 0.9 | 9.6 | 86.9*
COc1ccc2[nH]c(C(=O)N/N=C/c3ccc(O)cc3O)cc2c1 | 39.9 | 40.6 | -38.9 | 36.3 | 89.1* | 58.9
COC(CNC(=O)c1c[nH]c2ccc(S(=O)(=O)N3CCC4(CC3)OCCO4)cc2c1=O)OC | -12.3 | 1.9 | 2.0 | 21.6 | 3.8 | 3.5
CCN(Cc1ccccc1)S(=O)(=O)c1ccc(C(=O)N(CCCN(C)C)c2nc3cc(OC)ccc3s2)cc1 | -0.1 | 29.6 | -15.7 | -20.1 | 8.7 | 62.8*
CC(=O)c1c(C)oc2c1C(=O)c1ccccc1C2=O | 4.2 | -7.0 | nt | nt | -4.6 | 78.6*
Cc1cc(C)n2nc(SCC(=O)Nc3ccc(F)c(F)c3F)nc2n1 | -4.9 | 2.6 | 21.6 | 0.5 | 5.3 | -4.6
O=C(CCl)N1c2ccccc2Oc2ccc3ccccc3c21 | -8.1 | -8.1 | nt | nt | 10.7 | 88.4*
CC1=C(C)CC(C(=O)N2CCN(Cc3ccccc3)CC2)C(C(=O)O)C1 (configuration not stated) | 65.4* | 13.0 | 20.0 | 22.6 | -3.0 | 7.3
N/C(=N\NC(=O)Nc1ccccc1)c1ccccn1 | nt | -6.6 | -33.4 | -24.6 | -38.3 | nt
Cc1ccccc1NC1=CC(=O)CC(C)(C)C1 | 1.8 | -3.2 | 17.3 | -2.1 | -20.9 | -3.8
N#Cc1cc(N2CCCCC2)c([N+](=O)[O-])cc1C#N | -2.8 | 24.7 | -5.9 | 3.4 | 6.1 | -2.4
NC(=O)C1CCN(C2=C(NS(=O)(=O)c3ccc(Br)cc3)C(=O)c3ccccc3C2=O)CC1 | -11.1 | 11.7 | 0.1 | -1.6 | -1.4 | 67.6*
COc1ccc(N=CC2=C(O)c3ccccc3C2=O)c(OC)c1 | 56.9* | 5.8 | -149.8 | -117.4 | 43.6 | 76.5*
SMILES | EBV LMP1 NFkB | Gli-Sufu antag | 697 NFkB inh | Jurkat NFkB inh | Shn3 3UTR inh | MITF TRPM1 inh
CN1CCN(C2=C(Cl)C(=O)c3ccccc3C2=O)CC1 | 14.9 | 16.9 | nt | nt | 72.6 | 100.4*
O=C1C(=O)c2cccnc2-c2ncccc21 | nt | nt | nt | nt | 94.7* | nt
Cc1cc(C)cc(-n2ncc3c2CCCC3NC(=O)c2cc(C)n(C)n2)c1 (configuration not stated) | 1.0 | -32.1 | -12.6 | -16.1 | 12.3 | 4.6
CCCCNc1nc(=S)n(-c2ccccc2)c(C)c1C(C)=O | 6.5 | 6.9 | -16.3 | -2.1 | -9.4 | 64.3*
CCN1/C(=C\C=C(C(C)=O)C(C)=O)Sc2ccccc21 | 9.1 | 11.9 | 8.0 | 0.2 | 14.5 | -34.5
COc1ccc(NC(=O)N2CCCC(C(=O)NC(C)C)C2)cc1 (configuration not stated) | 6.1 | 4.1 | -13.4 | 12.0 | 15.8 | -5.1
C/C(=N\NC(=O)c1c[nH]c2ccccc12)c1ccccn1 | 14.3 | -57.9 | -119.5 | -51.8 | 69.4 | -8.6
Cc1ccc(-c2cn3nc(C)c(C)nc3n2)cc1 | 63.5* | -73.5 | -113.7 | -71.5 | 52.0 | 63.8*
COc1ccc(/C=C/C(=O)OCC(=O)NC2CCCC(C)C2C)c(OC)c1 (configuration not stated) | -13.9 | -7.8 | -15.5 | 3.5 | -12.4 | 10.3
C[N+]1(CCOC(=O)C2(c3ccccc3)CCCC2)CCCCC1 | 7.1 | -0.8 | 6.4 | 6.3 | -5.9 | -3.7
Nc1c(N2CCCC2)cc(Cl)c2nonc12 | 3.0 | 7.7 | 8.7 | 12.2 | -15.2 | 73.6*
O=C(Nc1ccc2nc3n(c(=O)c2c1)CCCC3)c1cc([N+](=O)[O-])ccc1F | 1.9 | 5.5 | -2.7 | -1.5 | 91.3* | 81.1*
COc1ccc(-c2cn3nc(C)c(C)nc3n2)cc1OC | -4.6 | -30.3 | 3.4 | -5.0 | -71.2 | -90.9
Cc1ccc(OCC(=O)N/N=C/c2ccc([N+](=O)[O-])o2)cc1 | -7.2 | 0.0 | -20.7 | -11.8 | -5.7 | 63.6*
Cc1ccc2nsnc2c1S(=O)(=O)NCCc1c(C)[nH]c2ccc(F)cc12 | -1.9 | 5.4 | 8.2 | -1.3 | 18.6 | 9.3
CCOc1ccc(C2CC(=O)n3nc(C45CC6CC(CC(C6)C4)C5)nc3S2)cc1OC (configuration not stated) | -5.2 | -1.1 | 9.9 | -9.4 | 17.2 | -1.0
N#Cc1c(NCCN)nc(-c2ccco2)c2c1CCCC2 | 78.2* | 3.0 | 4.4 | 2.4 | 10.4 | -2.9
CCN(CC)S(=O)(=O)c1ccc(C)c(NC(=S)N2CCN(c3ccccn3)CC2)c1 | 4.5 | 6.6 | -1.5 | 12.3 | 27.8 | 9.8
CC(=O)NC(c1ccc(C)cc1)c1cc(Cl)c2cccnc2c1O (configuration not stated) | 28.8 | -0.2 | -24.1 | 4.3 | 87.4* | 43.5
O=C(Nc1nc2cc3c(cc2s1)OCCO3)C1=COCCO1 | 81.5* | 49.1 | 4.1 | 36.6 | 88.4* | 91.4*
